What all share (assay type): functional
The subject of assay [1] is Plasmodium falciparum. The assay can be described thus: GSK_TCMDC: Inhibition of Plasmodium falciparum 3D7 in whole red blood cells, using parasite LDH activity as an index of growth. Test compounds present at 2uM.
For assay [2], the system named is Plasmodium falciparum. The assay can be described thus: GSK_TCMDC: Inhibition of Plasmodium falciparum Dd2 in whole red blood cells, using parasite LDH activity as an index of growth. Test compounds present at 2uM.
The test system of the next assay is HepG2. The assay can be described thus: GSK_TCMDC: Percent inhibition of human HepG2 cell line. Test compounds present at 10uM.

Take `Cc1ccn2c(C(=O)N3CCN(c4cccc5c4nc(-c4ccoc4)n5Cc4ccccn4)CC3)c(C)nc2c1`: the Inhibition in the assay with Plasmodium falciparum [1] is 98%; in the assay on Plasmodium falciparum [2] it was 99%; with HepG2, 2%.
As to `COc1ccc2ncc(F)c(CCN3CC[C@@H](CNCc4cc(C)c5c(c4)OCCO5)C3)c2n1.Cl`, the Inhibition in the assay with Plasmodium falciparum [1] worked out at 98%; in the assay with Plasmodium falciparum [2], 44%; with HepG2, 22%.
As for `O=C(Nc1ccc2c(c1)CCC2)N[C@H]1CCN(CCCCCNC(=O)C2CC2c2ccc(Cl)c(Cl)c2)C1` (stereo partly specified), the Inhibition came out at 86% with Plasmodium falciparum [1], 0% with Plasmodium falciparum [2] and 37% in the assay with HepG2.
In the case of `CC1=C(C(=O)Nc2cc3cn[nH]c3cc2F)C(c2cccc(NS(C)(=O)=O)c2)CC(=O)N1` (stereo unspecified), the Inhibition with Plasmodium falciparum [1] is 96%; in the assay with Plasmodium falciparum [2], 97%; in the assay on HepG2, 0%.
For `Cn1c(NC(=O)C2CCC(CNC(=O)c3ccc(O)c(-c4ccc(Cl)c(Cl)c4)c3)CC2)nc2ccccc21` (stereo unspecified) the same measures were 99%, 100% and 40%.
For `C=CCn1c(SCC(=O)Nc2cc(C)ccc2OC)nc2sc(C)cc2c1=O` the same measures were 100%, 86% and 6%.
On to `O=C(Nc1cccc(-c2ccc(-c3nc4cc(C(F)(F)F)ccc4[nH]3)cc2)c1)c1cccnc1`, for which the values for the Inhibition in the assay with Plasmodium falciparum [1], in the assay with Plasmodium falciparum [2] and in the assay on HepG2 were 100%, 97% and 73%, respectively.
As for `Cc1ccc(C(=O)NC2C(=O)NC2c2ccccc2)c(C)c1` (stereo unspecified), the Inhibition in the assay on Plasmodium falciparum [1] was found to be 90%; in the assay with Plasmodium falciparum [2], 0%; in the assay on HepG2, 7%.
Turning to `COc1ccc2nccc([C@@H](O)CN3CCC(NCc4cc5cccc(O)c5[nH]4)CC3)c2c1.O=C(O)C(=O)O`, the figures for the Inhibition in the assay on Plasmodium falciparum [1], in the assay with Plasmodium falciparum [2] and in the assay on HepG2 were 100%, 35% and 0%, respectively.
Take `COc1ccc(Br)cc1C1C2C(=O)N(c3ccc(Br)cc3)C(=O)C2C2(C(=O)O)CC(OCc3ccccc3)CN12` (stereo unspecified): the Inhibition in the assay on Plasmodium falciparum [1] was found to be 100%; in the assay with Plasmodium falciparum [2], 99%; with HepG2 it was 16%.
In the same order, the values of `COC(=O)c1cccc(CNCc2ccc(-c3ccc(-c4nc5cc(C(F)(F)F)ccc5[nH]4)cc3)cc2)c1.O=C(O)C(F)(F)F` are 100%, 98% and 22%.
As to `COc1cc(NC(=O)c2nn(CCCN3CCC(N4CCCC4)CC3)cc2-c2ccc(Cl)c(Cl)c2)cc(OC)c1OC`, the Inhibition with Plasmodium falciparum [1] amounted to 100%; in the assay with Plasmodium falciparum [2], 100%; in the assay with HepG2, 76%.
Consider `COc1ccc(NC(=O)Nc2ccc(-c3cccc(-c4nc5cccc(C)c5[nH]4)c3)cc2)cc1`, for which the Inhibition turned out to be 100% with Plasmodium falciparum [1], 75% with Plasmodium falciparum [2] and 33% in the assay on HepG2.
`Cc1ccc(NC(=O)NC2CCN(CCCCCNC(=O)/C=C/c3ccc(Cl)c(Cl)c3)CC2)cc1`: the Inhibition in the assay with Plasmodium falciparum [1] was 100%; with Plasmodium falciparum [2], 19%; with HepG2, 41%.
For `O=[N+]([O-])c1ccc(C(O)P(=O)(c2ccccc2)c2ccccc2)cc1` (stereo unspecified), the Inhibition in the assay on Plasmodium falciparum [1] is 98%; in the assay on Plasmodium falciparum [2], 1%; in the assay on HepG2, 1%.
As for `OC(CNc1ccnc(Nc2ccc(Cl)cc2)n1)c1ccc(C(F)(F)F)cc1` (stereo unspecified), the Inhibition in the assay with Plasmodium falciparum [1] is reported as 100%; with Plasmodium falciparum [2] it was 94%; in the assay on HepG2, 0%.
Take `COc1cc2ccccc2c(OC)c1CCNCCCCNCCc1c(OC)cc2ccccc2c1OC.CS(=O)(=O)O`: the Inhibition in the assay on Plasmodium falciparum [1] came out at 99%; in the assay with Plasmodium falciparum [2] it was 30%; in the assay with HepG2, 100%.
For `CN1CCN(CCCN(Cc2cccc(-c3ccc(CNC4CCCC4)cc3)c2)C(=O)/C=C/c2ccccc2)CC1.O=C(O)C(F)(F)F` the same measures were 98%, 96% and 62%.
Take `CC(=O)Nc1cccc(C(=O)Nc2ccc(-c3ccc(-c4nc5cccc(C)c5[nH]4)s3)cc2)c1`: the Inhibition in the assay on Plasmodium falciparum [1] is 93%; in the assay on Plasmodium falciparum [2] it was 20%; in the assay on HepG2, 94%.
Regarding `Cc1ccccc1C1CCN(C2CCC(NC(=O)c3ccc(-c4ccccn4)s3)CC2)CC1` (stereo unspecified), the values for the Inhibition with Plasmodium falciparum [1], in the assay with Plasmodium falciparum [2] and with HepG2 were 87%, 17% and 32%, respectively.
Consider `Cc1nc(N)nc(N)c1-c1ccc(Cl)cc1`, for which the Inhibition with Plasmodium falciparum [1] was determined as 96%; in the assay on Plasmodium falciparum [2], 0%; with HepG2 it was 15%.
`O=C(Nc1cccc(C(F)(F)F)c1)NC1CCN(c2ccnc3cc(Cl)ccc23)CC1.O=C(O)C(F)(F)F`: the values for the Inhibition in the assay with Plasmodium falciparum [1], with Plasmodium falciparum [2] and in the assay with HepG2 were 100%, 47% and 13%, respectively.
As for `Cc1cc(CN2CC[C@H](NC(=O)c3ccc(Cl)c(Cl)c3)C2)ccc1OCCN1CCNCC1.O=C(O)C(F)(F)F`, the Inhibition with Plasmodium falciparum [1] was determined as 94%; with Plasmodium falciparum [2], 1%; in the assay on HepG2, 15%.
`COc1cc(C=NN=c2cc(C)[nH]c3ccccc23)cc(OC)c1OC`: the Inhibition came to 100% in the assay on Plasmodium falciparum [1], 95% in the assay with Plasmodium falciparum [2] and 5% in the assay on HepG2.
In the same order, the values of `COc1cccc([C@@H](CC(=O)Nc2cc(C(F)(F)F)ccc2OC)Nc2ccc(C#N)c3ccccc23)c1` are 96%, 53% and 19%.
`COc1cc(Nc2nccc(-c3c(-c4cccc(NC(=O)c5c(F)cccc5F)c4)nn4ccccc34)n2)cc(OC)c1OC`: the Inhibition was found to be 98% in the assay with Plasmodium falciparum [1], 98% in the assay on Plasmodium falciparum [2] and 74% in the assay on HepG2.
On to `CCN(CC)CCOc1ccc(C(O)(C#CC(O)(c2ccccc2)c2ccc(OCCN(CC)CC)cc2)c2ccccc2)cc1` (stereo unspecified), for which the Inhibition stood at 99% in the assay with Plasmodium falciparum [1], 99% in the assay with Plasmodium falciparum [2] and 81% in the assay with HepG2.

(Values after ChEMBL document CHEMBL1157539, “Thousands of chemical starting points for antimalarial lead identification” (Nature, 2010).)
